Values without a mark were called inactive. Results filed as inconclusive are left out. Calls of active or inactive are those of the source. Calls come from the whole dose curve; as a rule, active = well fitted curve in the direction sought with a large enough effect; inconclusive = small, poorly fitted or top-dose-only effect, or another doubt; inactive = no such curve, though single readings can be large; an effect the other way counts as inactive or inconclusive. Residues, ends and D or L forms follow the SMILES beside them. *: point of attachment. Cbz = O=C(OCc1ccccc1)*
assay: qHTS to identify inhibitors of the type 1 interferon - major histocompatibility complex class I in skeletal muscle: primary screen against the NCATS LOPAC collection (AID 1347405); details: iHSKM muscle cells, IFN-b-induced MHC-I HiBiT luminescence, 24 h; series mostly up to 45.9 µM; activity change, negative = inhibition: at the top concentration;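 note: lytic HiBiT luminescence reporting HLA-B protein level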; note: potency is the fitted concentration of half-maximal effect; for activity change, negative = inhibition: % is set by controls: 0 for no effect and ±100 for the full control effect
In short: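 Immortalized human C25cl48 myoblasts with HiBiT knocked into endogenous HLA-B*08:01 were stimulated with 4.0 ng/ml IFN-beta and given compounds in a 7-point, 1:4.3 titration from 46 uM final; after 24 hrs, lytic HiBiT luminescence was read.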

Question: For `O=C(O)c1cccnc1C(=O)O`, which “activity change, negative = inhibition” value is on record?
Answer: -4.54%

Question: Which “activity change, negative = inhibition” value does the source give for `c1ccc(CN2CCC3(CCCc4ccccc43)CC2)cc1` here?
Answer: -8.66%

Question: For `N[C@@H](Cc1ccc(O)c(I)c1)C(=O)O`, which “activity change, negative = inhibition” value is on record?
Answer: -14.1%

Question: Which “activity change, negative = inhibition” value does the source give for `CCCn1c(=O)c(C)cn2nc(N)nc12` here?
Answer: -0.822%

Question: For `c1ccc2nc(C3=NCCN3)ccc2c1`, which “activity change, negative = inhibition” value is on record?
Answer: -9.15%

Question: Which “activity change, negative = inhibition” value does the source give for `CN1CCC2(CCN3CCc4c(oc5ccccc45)C3C2)N(C)C1=O` (stereo unspecified) here?
Answer: -16.4%

Question: With `CNC(=O)c1cc2c(cn1)[nH]c1ccccc12` as the compound, how does the “activity change, negative = inhibition” value read?
Answer: -8.41%

Question: For `Cn1ccnc1`, which “activity change, negative = inhibition” value is on record?
Answer: 9.62%

Question: Which “activity change, negative = inhibition” value does the source give for `COC(=O)C(C)(N)Cc1ccc(O)cc1` (stereo unspecified) here?
Answer: 6.04%

Question: For `Cn1c(=O)c2[nH]c(-c3ccc(S(=O)(=O)O)cc3)nc2n(C)c1=O`, which “activity change, negative = inhibition” value is on record?
Answer: -7.9%

Question: With `CC1CCN=C(N)S1` (stereo unspecified) as the compound, how does the “activity change, negative = inhibition” value read?
Answer: -1.2%

Question: For `Oc1ccc(Cn2cc[nH]c2=S)cc1`, which “activity change, negative = inhibition” value is on record?
Answer: -1.84%

Question: Which “activity change, negative = inhibition” value does the source give for `Nc1nc2c(cnn2CCc2ccccc2)c2nc(-c3ccco3)nn12` here?
Answer: -2.84%

Question: Which “activity change, negative = inhibition” value does the source give for `O=C(O)c1cc(=O)cc(C(=O)O)[nH]1` here?
Answer: 7.38%

Question: For `CCc1ccc2c(-c3cccc(Cl)c3)nc(=O)n(CC)c2n1`, which “activity change, negative = inhibition” value is on record?
Answer: -17.9%

Question: For `O=C(O)C1CCNCC1`, which “activity change, negative = inhibition” value is on record?
Answer: 1.17%

Question: Which “activity change, negative = inhibition” value does the source give for `NC(N)=[N+]1CCc2ccccc2C1` here?
Answer: -5.39%

Question: With `CC(=O)[C@H]1CCC2C3CC=C4C[C@@H](OS(=O)(=O)O)CC[C@]4(C)C3CC[C@@]21C` (stereo partly specified) as the compound, how does the “activity change, negative = inhibition” value read?
Answer: -14.3%

Question: Which Potency does the source give for `C=C1C(=O)O[C@@H]2[C@H]3O[C@]3(C)CCC=C(C)CC[C@@H]12` here?
Answer: 14.1 µM (active)

Question: With `Oc1cc2c(cc1O)C(c1ccccc1)CNCC2` (stereo unspecified) as the compound, how does the “activity change, negative = inhibition” value read?
Answer: 0.0043%

Question: For `C=CCn1c(=O)c2c(nc(-c3ccc(S(=O)(=O)O)cc3)n2C)n(C)c1=O`, which “activity change, negative = inhibition” value is on record?
Answer: -4.57%

Question: Which “activity change, negative = inhibition” value does the source give for `NC(=O)c1ccccc1` here?
Answer: -7.83%

Question: Which “activity change, negative = inhibition” value does the source give for `CCCC(=O)NCCc1c2n(c3ccc(OC)cc13)CCCc1ccccc1-2` here?
Answer: -12.5%

Question: Which “activity change, negative = inhibition” value does the source give for `C[C@H](O)C(=O)C1=Nc2c(nc(N)[nH]c2=O)NC1` here?
Answer: -0.323%

Question: Which “activity change, negative = inhibition” value does the source give for `N#CC(C#N)=C(N)/C(C#N)=C/c1ccc(O)cc1` here?
Answer: -12.5%

Question: For `c1ccc(C2CN3CCSC3=N2)cc1` (stereo unspecified), which “activity change, negative = inhibition” value is on record?
Answer: 3.91%

Question: For `OC[C@H]1O[C@H](n2cnc3c(N[C@H]4CCC[C@@H]4O)ncnc32)[C@H](O)[C@@H]1O`, which “activity change, negative = inhibition” value is on record?
Answer: -0.733%

Question: Which “activity change, negative = inhibition” value does the source give for `COc1ccc(-c2ccc(N)[n+](CCCC(=O)O)n2)cc1` here?
Answer: 1.95%

Question: Which “activity change, negative = inhibition” value does the source give for `OC[C@H]1NC[C@@H](O)[C@@H]1O` here?
Answer: -2.76%

Question: With `c1ccc2c(c1)CC(N1CCN(c3cccc4c3OCCO4)CC1)C2` as the compound, how does the “activity change, negative = inhibition” value read?
Answer: 1.54%

Question: Which “activity change, negative = inhibition” value does the source give for `OC1(c2ccc(Cl)cc2)CCN(Cc2c[nH]c3ccccc23)CC1` here?
Answer: -6.24%

Question: For `CC(C)[C@H](NC(=O)OCc1ccccc1)C(=O)N[C@H](C=O)Cc1ccccc1` (Cbz-Val-Phe-aldehyde), which “activity change, negative = inhibition” value is on record?
Answer: 21.2%

Question: With `COc1cccc(OC)c1OCCNCC1CSc2ccccc2O1` (stereo unspecified) as the compound, how does the “activity change, negative = inhibition” value read?
Answer: -9.71%

Question: For `Cc1nc(N=Nc2cc(S(=O)(=O)O)c3cc([N+](=O)[O-])cc(S(=O)(=O)O)c3c2)c(COP(=O)(O)O)c(C=O)c1O`, which Potency is on record?
Answer: 15.8 µM (active)

Question: Which “activity change, negative = inhibition” value does the source give for `O=[N+]([O-])c1cccc2cn[nH]c12` here?
Answer: -5.55%

Question: With `CN(CC[C@@H](Oc1ccc(C(F)(F)F)cc1)c1ccccc1)CC(=O)O` as the compound, how does the “activity change, negative = inhibition” value read?
Answer: 0.824%

Question: For `Nc1ccc(CCNc2ncnc3c2ncn3C2OC(CO)C(O)C2O)cc1` (stereo unspecified), which “activity change, negative = inhibition” value is on record?
Answer: -14.6%

Question: Which “activity change, negative = inhibition” value does the source give for `NC(Cc1cccc(-c2ccccc2CP(=O)(O)O)c1)C(=O)O` (stereo unspecified) here?
Answer: 0.0319%

assay: qHTS for inhibitors of adenylyl cyclases using a fission yeast platform: a pilot screen against the NCATS LOPAC library (AID 1347410);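 note: plate controls were DMSO vehicle for no effect and DPI positive control for full effect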; details: S. pombe CHP2027, fbp1-GFP fluorescence, 18 h, yeast expressing mammalian AC9 and human GNAS; series mostly up to 57.5 µM; activity, positive = inhibition (GFP gain): at the top concentration
In short: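 Fission yeast qHTS: CHP2027 cells (AC9-GNAS-PDE4D2, fbp1-GFP), 5x10^6 cells/mL working density, EMM + His/Lys/Ura; LOPAC at up to 57 µM final; 18 h dark, 30C; GFP by laser cytometry. DPI positive control, DMSO vehicle.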

Question: For `O=C(O)c1cccnc1C(=O)O`, which “activity, positive = inhibition (GFP gain)” value is on record?
Answer: -0.438%

Question: With `c1ccc(CN2CCC3(CCCc4ccccc43)CC2)cc1` as the compound, how does the “activity, positive = inhibition (GFP gain)” value read?
Answer: -0.438%

Question: For `N[C@@H](Cc1ccc(O)c(I)c1)C(=O)O`, which “activity, positive = inhibition (GFP gain)” value is on record?
Answer: -0.438%

Question: Which “activity, positive = inhibition (GFP gain)” value does the source give for `CCCn1c(=O)c(C)cn2nc(N)nc12` here?
Answer: -0.438%

Question: With `c1ccc2nc(C3=NCCN3)ccc2c1` as the compound, how does the “activity, positive = inhibition (GFP gain)” value read?
Answer: 0.141%

Question: With `CN1CCC2(CCN3CCc4c(oc5ccccc45)C3C2)N(C)C1=O` (stereo unspecified) as the compound, how does the “activity, positive = inhibition (GFP gain)” value read?
Answer: -0.438%

Question: With `CNC(=O)c1cc2c(cn1)[nH]c1ccccc12` as the compound, how does the “activity, positive = inhibition (GFP gain)” value read?
Answer: -0.438%

Question: With `Cn1ccnc1` as the compound, how does the “activity, positive = inhibition (GFP gain)” value read?
Answer: -0.438%

Question: For `COC(=O)C(C)(N)Cc1ccc(O)cc1` (stereo unspecified), which “activity, positive = inhibition (GFP gain)” value is on record?
Answer: -0.438%

Question: For `Cn1c(=O)c2[nH]c(-c3ccc(S(=O)(=O)O)cc3)nc2n(C)c1=O`, which “activity, positive = inhibition (GFP gain)” value is on record?
Answer: 0.0997%

Question: For `CC1CCN=C(N)S1` (stereo unspecified), which “activity, positive = inhibition (GFP gain)” value is on record?
Answer: 0.355%

Question: With `Oc1ccc(Cn2cc[nH]c2=S)cc1` as the compound, how does the “activity, positive = inhibition (GFP gain)” value read?
Answer: -0.137%

Question: For `Nc1nc2c(cnn2CCc2ccccc2)c2nc(-c3ccco3)nn12`, which “activity, positive = inhibition (GFP gain)” value is on record?
Answer: -0.438%

Question: Which “activity, positive = inhibition (GFP gain)” value does the source give for `O=C(O)c1cc(=O)cc(C(=O)O)[nH]1` here?
Answer: -0.438%

Question: Which “activity, positive = inhibition (GFP gain)” value does the source give for `CCc1ccc2c(-c3cccc(Cl)c3)nc(=O)n(CC)c2n1` here?
Answer: -0.438%

Question: Which “activity, positive = inhibition (GFP gain)” value does the source give for `O=C(O)C1CCNCC1` here?
Answer: -0.438%

Question: Which “activity, positive = inhibition (GFP gain)” value does the source give for `NC(N)=[N+]1CCc2ccccc2C1` here?
Answer: -0.438%

Question: With `CC(=O)[C@H]1CCC2C3CC=C4C[C@@H](OS(=O)(=O)O)CC[C@]4(C)C3CC[C@@]21C` (stereo partly specified) as the compound, how does the “activity, positive = inhibition (GFP gain)” value read?
Answer: -0.0348%

Question: For `C=C1C(=O)O[C@@H]2[C@H]3O[C@]3(C)CCC=C(C)CC[C@@H]12`, which “activity, positive = inhibition (GFP gain)” value is on record?
Answer: -0.438%

Question: For `Oc1cc2c(cc1O)C(c1ccccc1)CNCC2` (stereo unspecified), which “activity, positive = inhibition (GFP gain)” value is on record?
Answer: -0.438%

Question: For `C=CCn1c(=O)c2c(nc(-c3ccc(S(=O)(=O)O)cc3)n2C)n(C)c1=O`, which “activity, positive = inhibition (GFP gain)” value is on record?
Answer: -0.438%

Question: For `NC(=O)c1ccccc1`, which “activity, positive = inhibition (GFP gain)” value is on record?
Answer: -0.438%

Question: For `CCCC(=O)NCCc1c2n(c3ccc(OC)cc13)CCCc1ccccc1-2`, which “activity, positive = inhibition (GFP gain)” value is on record?
Answer: -0.438%

Question: With `C[C@H](O)C(=O)C1=Nc2c(nc(N)[nH]c2=O)NC1` as the compound, how does the “activity, positive = inhibition (GFP gain)” value read?
Answer: 0.712%

Question: For `N#CC(C#N)=C(N)/C(C#N)=C/c1ccc(O)cc1`, which “activity, positive = inhibition (GFP gain)” value is on record?
Answer: 0.253%

Question: With `c1ccc(C2CN3CCSC3=N2)cc1` (stereo unspecified) as the compound, how does the “activity, positive = inhibition (GFP gain)” value read?
Answer: -0.438%

Question: For `OC[C@H]1O[C@H](n2cnc3c(N[C@H]4CCC[C@@H]4O)ncnc32)[C@H](O)[C@@H]1O`, which “activity, positive = inhibition (GFP gain)” value is on record?
Answer: -0.438%

Question: For `COc1ccc(-c2ccc(N)[n+](CCCC(=O)O)n2)cc1`, which “activity, positive = inhibition (GFP gain)” value is on record?
Answer: -0.0023%

Question: Which “activity, positive = inhibition (GFP gain)” value does the source give for `OC[C@H]1NC[C@@H](O)[C@@H]1O` here?
Answer: -0.438%

Question: Which “activity, positive = inhibition (GFP gain)” value does the source give for `c1ccc2c(c1)CC(N1CCN(c3cccc4c3OCCO4)CC1)C2` here?
Answer: 0.193%

Question: Which “activity, positive = inhibition (GFP gain)” value does the source give for `OC1(c2ccc(Cl)cc2)CCN(Cc2c[nH]c3ccccc23)CC1` here?
Answer: -0.438%

Question: For `CC(C)[C@H](NC(=O)OCc1ccccc1)C(=O)N[C@H](C=O)Cc1ccccc1` (Cbz-Val-Phe-aldehyde), which “activity, positive = inhibition (GFP gain)” value is on record?
Answer: 1.5%

Question: Which “activity, positive = inhibition (GFP gain)” value does the source give for `COc1cccc(OC)c1OCCNCC1CSc2ccccc2O1` (stereo unspecified) here?
Answer: -0.438%

Question: Which “activity, positive = inhibition (GFP gain)” value does the source give for `Cc1nc(N=Nc2cc(S(=O)(=O)O)c3cc([N+](=O)[O-])cc(S(=O)(=O)O)c3c2)c(COP(=O)(O)O)c(C=O)c1O` here?
Answer: -0.438%

Question: For `O=[N+]([O-])c1cccc2cn[nH]c12`, which “activity, positive = inhibition (GFP gain)” value is on record?
Answer: 1.51%

Question: For `CN(CC[C@@H](Oc1ccc(C(F)(F)F)cc1)c1ccccc1)CC(=O)O`, which “activity, positive = inhibition (GFP gain)” value is on record?
Answer: 0.188%

Question: With `Nc1ccc(CCNc2ncnc3c2ncn3C2OC(CO)C(O)C2O)cc1` (stereo unspecified) as the compound, how does the “activity, positive = inhibition (GFP gain)” value read?
Answer: 0.137%

Question: With `NC(Cc1cccc(-c2ccccc2CP(=O)(O)O)c1)C(=O)O` (stereo unspecified) as the compound, how does the “activity, positive = inhibition (GFP gain)” value read?
Answer: -0.438%

Source: PubChem BioAssay (NCATS)
